Experimental findings from PubChem BioAssay are described below.

This assay relates to Lefty1. Description: Lefty1 protein binding to printed compounds – biochemical, small-molecule microarray, 635/667 nm fluorescence, primary screen (AID 1139). As to conditions: fluorescence 635/667, higher = more signal.
`CC(=O)OC[C@H]1O[C@@H](ON=C[C@@H](C)[C@H](OCc2ccccc2)C(C)C)[C@H](OC(C)=O)[C@@H](OC(C)=O)[C@@H]1OC(C)=O` gave a composite z-score of -0.207.
Then `CN1C(=O)C2C=CC(C(O)C(c3ccccc3)c3ccccc3)N(NC(=O)OC(C)(C)C)C2C1=O` (stereo unspecified), with 0.895.
As to `COC(=O)C1=C(C)N(Cc2ccccc2)[C@]23O[C@](C(=O)OC)(C(=O)N2[C@@H]1c1ccccc1)[C@H]1CCOC(=O)[C@H]13`, the composite z-score came out at 1.41.
On to `C=C(CCCC)C(=O)CC[C@@H](OC(C)=O)c1cccc(OCCO)c1`, for which the composite z-score stood at 0.932.
`CO[C@@H]1COC(=O)CC=C[C@@H](C)[C@@H]2C=C[C@@H](O)[C@@H](COC(=O)CC=C[C@H]1C)O2`: the composite z-score turned out to be 1.47.
Then `COC(=O)[C@@]1(Cc2ccccc2)[C@H]2c3cc(C(=O)N4CCCC4)n(Cc4ccccn4)c3C[C@H]2CN1C(=O)c1ccccc1`, with 0.19; and `CCOC(=O)NN=C1C[C@@H](O)[C@@H](O)[C@@H]2[C@@H]3C(=O)N(C(C)(C)C)C(=O)[C@@H]3CC[C@@H]12`, with -0.519.
In the case of `C=CCN1C(=O)[C@]2(O[C@H](CCn3cc(CCO)nn3)[C@@H]([Si](C)(C)c3ccc(OC)cc3)[C@@H]2C)c2cc(N3CCOC3=O)ccc21`, the composite z-score is 0.0269.
To `CCOc1ccc(N2C(=O)/C(=C/C=C/c3ccccc3OC)S(=O)(=O)C2c2cccc([N+](=O)[O-])c2)cc1` (stereo unspecified) belongs 0.23; to `O[C@@H](Cc1ccccc1)[C@H]1C2C=CCCC(c3ccccc3)=C2CN1Cc1cccc(Cl)c1` (stereo partly specified), 0.625; to `CO[C@H]1O[C@H](CO)[C@@H](OC(=O)Nc2ccc(C#N)cc2)[C@H](OC(=O)c2cc3ccccc3[nH]2)[C@H]1OC(=O)c1cc2ccccc2[nH]1`, 0.421.
On to `Cc1ccc(S(=O)(=O)N[C@@H]2COC(=O)[C@H](C)COC(=O)CC=C[C@H]2C)cc1`, for which the composite z-score worked out at 1.38.
As to `C=CC[C@@H]1C=C[C@H](ON=C2c3cc(OC)ccc3O[C@H](c3cccc(OC)c3)[C@H]2O)[C@@H](CO)O1`, the composite z-score is 0.873.
In turn, `C=CCC(OC(C)=O)[C@@H]1[C@@H](N(Cc2cc3ccccc3o2)C(=O)Cc2ccc(F)cc2)c2cc(OCCCO)ccc2N1C(=O)Cc1ccc(OC)cc1` (stereo partly specified) gave a composite z-score of 0.158.
Molecule `CCOC(=O)[C@H](CC(C)C)NC(=O)CCC1CC(OC(=O)NCCc2ccc(F)cc2)CC2(CCCC(COC(=O)NCc3ccccc3)O2)O1` (stereo partly specified) displayed a composite z-score of 1.04.
Then `O=C1[C@H]2[C@H]3[C@H](O)[C@H](O)CC(=NOC[C@@H](O)COCc4ccco4)[C@H]3CC[C@H]2C(=O)N1Cc1ccc2c(c1)OCO2`, with 1.25; and `CC(CCC(=O)OC[C@H]1O[C@H](C#Cc2ccccc2)C=C[C@@H]1Oc1ccc(C)cc1)=NOC[C@@H](O)[C@H]1O[C@@H]2OC(C)(C)O[C@@H]2[C@H]1O`, with 0.131; and `CC(C)(C)N1CC=CC23O[C@@H]4C=CCCOC(=O)C4[C@H]2C(=O)N(CCCCCO)[C@@H]3C1=O` (stereo partly specified), with 0.887.
`CCc1cc2c(nc1CC)CCN(CCC(C)=NO[C@@H](C)c1cc(-c3c(C)cc(C)cc3C)no1)C2` showed a composite z-score of 0.388.
To `CC(C)CON=C1C[C@@H](O)[C@@H](O)[C@@H]2[C@@H]3C(=O)N(Cc4ccccc4)C(=O)[C@@H]3CC[C@@H]12` belongs 0.516; to `COCCCNC(=O)[C@@]1(C)c2ccccc2C(=O)N(Cc2ccc(OC(F)(F)F)cc2)[C@H]1c1ccc(CO)cc1`, -1.02.
`O=C1C2=CC[C@H]3C(=O)N(Cc4ccc5c(c4)OCO5)C(=O)[C@H]3[C@H]2[C@H](O)[C@@H]2O[C@H]12`: the composite z-score stood at 0.408.
As for `COc1ccc(O[C@H]2C=C[C@@H](c3ccccc3)O[C@@H]2COC(=O)CCC(C)=NOC(C)CN2CCCCc3nc(C)c(C)cc32)cc1` (stereo partly specified), the composite z-score was -0.214.
Consider `CC(CCN1CCCCc2nc(C)c(C)cc21)=NOC(C)CN1CCCCc2nc(C)c(C)cc21` (stereo unspecified), for which the composite z-score was found to be 1.6.
To `O=C1[C@H]2[C@H]3[C@H](O)[C@H](O)CC(=NOCc4ccccc4)[C@@H]3CC[C@H]2C(=O)N1C1CCCCC1` belongs 0.348; to `COc1ccc([Si](C)(C)[C@@H]2[C@@H](CCO)O[C@]3(C(=O)N(Cc4ccc(NC(C)=O)cc4)c4ccccc43)[C@H]2C)cc1`, 0.727; to `Cc1cc2c(c(=O)o1)[C@H](O)[C@H]1O[C@H]1C2=O`, -0.32.
Molecule `O=C1[C@H]2[C@H]3[C@H](O)[C@H](O)CC(=NOC[C@@H](O)COCc4ccco4)[C@H]3CC[C@H]2C(=O)N1C1CCCCC1` showed a composite z-score of 1.3.
Take `[N-]=[N+]=Nc1ccccc1C[C@@]1(C(N)=O)N=C(c2ccc(OCCCO)cc2)O[C@@H]1c1ccccc1`: the composite z-score was -1.27.
`CCOC(=O)NN=C1C[C@@H](O)[C@@H](O)[C@@H]2[C@@H]3C(=O)N(CC)C(=O)[C@@H]3CC[C@@H]12` returned a composite z-score of 0.476.
On to `CC(C)NC(=O)[C@@]1(c2ccc([N+](=O)[O-])cc2)CC(=O)N(CC23CC4CC(CC(C4)C2)C3)[C@@H]1c1ccc(CO)cc1I`, for which the composite z-score was -0.167.
Consider `COC(=O)C1(C)C=C2C(=C(c3ccccc3)C(=O)C2C)CN1` (stereo unspecified), for which the composite z-score was -1.5.
Take `O=C1[C@H]2[C@H]3[C@H](O)[C@H](O)CC(=NO[C@@H]4O[C@H](CO)[C@@H](O)[C@H](O)[C@H]4O)[C@@H]3CC[C@H]2C(=O)N1Cc1ccccc1`: the composite z-score was 0.289.
`CCOC(=O)CCN1C(=O)[C@H]2[C@H]3[C@H](O)C=CC(=O)[C@@H]3CC[C@H]2C1=O` came in with a composite z-score of 0.345.
To `Cc1cc2c(nc1C)CCCN2CC(C)ON=C1[C@H]2CCn3c(=O)n(-c4ccccc4)c(=O)n3[C@H]2[C@H](O)[C@@H]2O[C@H]12` (stereo partly specified) belongs 0.703; to `CCCCc1nc2c(c3c1C[C@H](C)OC3)CN(CCC(C)C)CC2`, 1.17.
